In PubChem BioAssay (NCI):
Compounds without any hit were thinned out: in the full panel of roughly 83,000, 20% have a hit.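 The test compound was applied at a single concentration to cells in 96-well plates for 48 hours, and percent growth was recorded.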 Unmarked numbers belong to inactive results. Activity calls are given as the source filed them. The calls were made as follows: active = growth percent below 10; inactive = the rest.

Key:
Test in all cases: NCI-60 one-dose screen, 48 h (100 = growth as untreated, 0 = no growth, -100 = all killed)
Settings in all cases: 10 µM unless noted
NCI-H23 lung = test system: NCI-H23 lung
NCI-H226 lung = test system: NCI-H226 lung
NCI-H322M lung = test system: NCI-H322M lung
HOP-62 NSCLC = test system: HOP-62 NSCLC
NCI-H460 lung = test system: NCI-H460 lung
HOP-92 NSCLC = test system: HOP-92 NSCLC
NCI-H522 lung = test system: NCI-H522 lung
A549/ATCC NSCLC = test system: A549/ATCC NSCLC
786-0 renal = test system: 786-0 renal
COLO 205 colon = test system: COLO 205 colon
DU-145 prostate = test system: DU-145 prostate
K-562 leukemia = test system: K-562 leukemia
MALME-3M melanoma = test system: MALME-3M melanoma
MDA-MB-231 breast = test system: MDA-MB-231 breast
RXF 393 renal = test system: RXF 393 renal
SF-268 CNS = test system: SF-268 CNS
SF-295 CNS = test system: SF-295 CNS
SF-539 CNS = test system: SF-539 CNS
UACC-257 melanoma = test system: UACC-257 melanoma
M14 melanoma = test system: M14 melanoma

Compound	growth (NCI-H23 lung)	growth (NCI-H226 lung)	growth (NCI-H322M lung)	growth (HOP-62 NSCLC)	growth (NCI-H460 lung)	growth (HOP-92 NSCLC)	growth (NCI-H522 lung)	growth (A549/ATCC NSCLC) [%]	growth (786-0 renal)	growth (COLO 205 colon)	growth (DU-145 prostate)	growth (K-562 leukemia)	growth (MALME-3M melanoma)	growth (MDA-MB-231 breast)	growth (RXF 393 renal)	growth (SF-268 CNS)	growth (SF-295 CNS)	growth (SF-539 CNS)	growth (UACC-257 melanoma)	growth (M14 melanoma)
COc1cccc2cc(N(C)c3ncnc4ccccc34)ccc12	15.5%	46.2%	48%	23.3%	4.58% (active)	28.1%	-9.69% (active)	13.5	29.5%	-13.8% (active)	10.3%	9.92% (active)	39.4%	31.3%	25.9%	30.2%	11%	-28.5% (active)	25.3%	14.3%
Cc1c(C(=O)C(SC(=S)N2CCOCC2)SC(=S)N2CCOCC2)nnn1-c1ccc([N+](=O)[O-])cc1	108%	89.4%	98.7%	94.5%	98.8%	92.9%	80.3%	–	98.6%	86.5%	109%	74.7%	93.7%	101%	105%	104%	96.5%	101%	93.2%	89.8%
COc1ccc(/C=C\c2cc(OC)c(OC)c(OC)c2)cc1OCC(=O)Nc1nc2ccccc2s1	23.5%	41.7%	61.6%	62.5%	1.29% (active)	50.6%	-21.8% (active)	–	51.4%	6.65% (active)	-27.3% (active)	15.6%	49.7%	21.8%	20.6%	24.1%	9.97% (active)	11.8%	54.4%	27.6%
O=C(NS(=O)(=O)c1ccccc1)n1cc(-c2ccncc2)c(-c2cc(O)cc(Cl)c2)n1	104%	104%	108%	115%	111%	103%	76.1%	–	98%	114%	112%	78%	15.3%	90.4%	112%	108%	110%	86.5%	70.8%	32.1%
CCOC(=O)/C(=C/c1ccc([N+](=O)[O-])cc1)C(=O)c1ccccc1	48%	21.3%	73.5%	76.5%	55.2%	32.4%	-24.7% (active)	–	17.2%	4.21% (active)	65.3%	4.82% (active)	32.4%	20.1%	-11.1% (active)	24.5%	81.6%	-24.9% (active)	45.4%	32.4%
Cc1[nH]c(C2CC(c3ccc(C(F)(F)F)c(F)c3)=NN2C)c(C)c1C(=O)NCC(F)(F)F (stereo not drawn)	95.4%	93.3%	92.7%	106%	101%	114%	88.9%	–	109%	114%	96.3%	85.6%	93.8%	85.4%	93.7%	92.4%	94.9%	96.7%	97.9%	115%
O=C(Cn1cc(CSc2nc3ccccc3o2)nn1)Nc1ccc([N+](=O)[O-])cc1	97.8%	99.4%	102%	83.7%	98.5%	95.2%	78.5%	–	99.1%	110%	108%	92.6%	104%	91.5%	108%	91.8%	102%	101%	110%	96.2%
CCOC(=O)c1ccc2c(c1)c1c(C)c3cnccc3c(C)c1n2C	-51.2% (active)	-33.6% (active)	-14.1% (active)	-47.3% (active)	-17.2% (active)	-24.2% (active)	-79.1% (active)	–	-95.7% (active)	-63.9% (active)	-17% (active)	0.0057% (active)	-91.3% (active)	-55.9% (active)	-83% (active)	-15.9% (active)	-24.3% (active)	-95.8% (active)	-42.2% (active)	-88.3% (active)
